Among the data in the OligoGym collection are sensor-assay potency score (higher = more potent) values, retold here.
Note: reference of the scale not given here.

The first test addresses STRADB. The experiment in a line: pooled miR-30 sensor sort-seq; sequence = guide strand. Particulars: shRNA.
With TAATCGGTCACTATTTACTGTG, the sensor-assay potency score (higher = more potent) is -0.781.

On to TTACTGTGTGAGTTCCACTGGA, for which the sensor-assay potency score (higher = more potent) stood at 0.572.

As for TTCTTCATTGCAGTTTTCCAGA, the sensor-assay potency score (higher = more potent) is -0.72.

As for TTCTACTTGGAGCTCATAGTGA, the sensor-assay potency score (higher = more potent) was -0.852.

Turning to TACTCCTGTGAATACAGCCATT, the sensor-assay potency score (higher = more potent) was -1.43.

The sequence TAGATTAGTAATTCTGATGTTT registered a sensor-assay potency score (higher = more potent) of 0.0372.

TACTGTGTGAGTTCCACTGGAG displayed a sensor-assay potency score (higher = more potent) of 0.0726.

As to TTGATGGCTTGTTATAAGCAGG, the sensor-assay potency score (higher = more potent) was -1.06.

Another test addresses STRBP. The description is as above. The settings on record: shRNA.
As for TTACACATGATTTTAATCCATT, the sensor-assay potency score (higher = more potent) was -0.986.

Take TTGATATTTCTCTTCTGTGAGT: the sensor-assay potency score (higher = more potent) is -0.566.

On to TTTGACTGTATTTAACAGGGTC, for which the sensor-assay potency score (higher = more potent) came out at 0.301.

TAACAGAACCATTCTCTTGGGT yielded a sensor-assay potency score (higher = more potent) of 0.367.

Turning to TTCTTCTCCAATTCGTCCCTAA, the sensor-assay potency score (higher = more potent) turned out to be 0.053.

For TAAAACTTAAACTTTGAACTGC, the sensor-assay potency score (higher = more potent) was 0.571.

TTACTATCCAGAATTTTCCTTA returned a sensor-assay potency score (higher = more potent) of 0.368.

TTTGAGACTCTATACATCCTTC: the sensor-assay potency score (higher = more potent) is -0.328.

As to TTGAGTTTGAAGACACTGTTTC, the sensor-assay potency score (higher = more potent) was -0.227.

Regarding TTTCGTTTCATCTTCTTGTTGG, the sensor-assay potency score (higher = more potent) was 0.788.
